This passage reports outcome and AC50 results from PubChem BioAssay (EPA / NIEHS).

In experiment [1] the target is rat Thyrotropin Releasing Hormone Receptor (TRH), Trhr (gene 25570) (UniProt Q01717). The experiment in a line: NVS_GPCR_rTRH: NovaScreen (NVS) G Protein-Coupled Receptor Assay for rat Thyrotropin Releasing Hormone Receptor (TRH) (AID 2283329).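 Also: hit means lower bound tracer signal versus DMSO baseline.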 An outline of the steps:
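Rat forebrain membrane prep, radioligand displacement, filter scintillation readout at 4 h. Single conc 25 uM, duplicate; actives retested as concentration series. DMSO = negative control/baseline.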

The target of experiment [2] is human Neonicotinoid receptor (NNR), CHRNA2 (gene 1135) (UniProt Q15822). The experiment in a line: NVS_LGIC_hNNR_NBungSens: NovaScreen (NVS) Ligand-Gated Ion Channel Assay for human Neonicotinoid receptor (NNR) (AID 2283313). Put shortly:
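Compounds first screened in duplicate at 25 uM, then actives re-tested in single-replicate dose series up to 50 uM. Binding measured as displacement of specific radioligand from neuroblastoma membrane receptors after 2 h, scintillation read on filters.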

The target in experiment [3] is human Constitutive Androstane Receptor (CAR), NR1I3 (gene 9970) (UniProt Q14994). The experiment in a line: NVS_NR_hCAR_Agonist: NovaScreen (NVS) Nuclear Receptor Binding Assay for human Constitutive Androstane Receptor Agonism (CAR) (AID 2283328). Put shortly: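 Actives from a 25 uM duplicate screen were retested in singleton concentration series to 50 uM max. Biochemical TR-FRET assay on extracted CAR protein measured 1 h post-dose, with signal increase over DMSO control.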

In experiment [4] the target is rat Adrenergic Receptor, Alpha 2 (Adra2), Non-selective Binding, Adra2a (gene 25083) (UniProt P22909). The experiment in a line: NVS_GPCR_rAdra2_NonSelective: NovaScreen (NVS) G Protein-Coupled Receptor Assay for rat Adrenergic Receptor, Alpha 2 (Adra2), Non-selective Binding (AID 2283299). An outline of the steps:
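Filter-based scintillation counting of radioligand binding to rat cortical membrane receptors, measured 1.25 hours post-dosing; loss of signal versus DMSO indicates displacement. Initial single-concentration duplicate at 25 uM, then concentration series.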

In experiment [5] the target is rat Neonicotinoid receptor (NNR), Chrna7 (gene 25302) (UniProt Q05941). The experiment in a line: NVS_LGIC_rNNR_BungSens: NovaScreen (NVS) Ligand-Gated Ion Channel Assay for rat Neonicotinoid receptor (NNR) (AID 2283315). Put shortly:
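Rat cortical membrane preparation incubated 2.5 h with tritiated or iodinated radioligand and test chemical. Bound radioactivity was filtered and counted by scintillation, and displacement was analysed against DMSO.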

The target of experiment [6] is human Constitutive Androstane Receptor (CAR), NR1I3 (gene 9970) (UniProt Q14994). The experiment in a line: NVS_NR_hCAR_Antagonist: NovaScreen (NVS) Nuclear Receptor Binding Assay for human Constitutive Androstane Receptor Antagonism (CAR) (AID 2283344). Put shortly: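 Single 25 uM duplicate primary screen, with concentration-series follow-up on actives. Cell-free binding format run in antagonist mode, TR-FRET signal taken 1 h post-dose; activity is signal loss relative to DMSO.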

Inconclusive results are not listed. A structure can be active in one record and inactive in another. Activity calls are given as the source filed them. The calls were made as follows: active = hit-call score of the fitted dose curve at least 0.9, where 1 is the maximum; inconclusive = response in the unintended direction; inactive = score below 0.9.

For orientation: AC50 means the midpoint of the concentration-response curve, whichever way the signal moves.

rat Neonicotinoid receptor (NNR), Chrna7 (gene 25302), sequence (Q05941 whole entry, looked up): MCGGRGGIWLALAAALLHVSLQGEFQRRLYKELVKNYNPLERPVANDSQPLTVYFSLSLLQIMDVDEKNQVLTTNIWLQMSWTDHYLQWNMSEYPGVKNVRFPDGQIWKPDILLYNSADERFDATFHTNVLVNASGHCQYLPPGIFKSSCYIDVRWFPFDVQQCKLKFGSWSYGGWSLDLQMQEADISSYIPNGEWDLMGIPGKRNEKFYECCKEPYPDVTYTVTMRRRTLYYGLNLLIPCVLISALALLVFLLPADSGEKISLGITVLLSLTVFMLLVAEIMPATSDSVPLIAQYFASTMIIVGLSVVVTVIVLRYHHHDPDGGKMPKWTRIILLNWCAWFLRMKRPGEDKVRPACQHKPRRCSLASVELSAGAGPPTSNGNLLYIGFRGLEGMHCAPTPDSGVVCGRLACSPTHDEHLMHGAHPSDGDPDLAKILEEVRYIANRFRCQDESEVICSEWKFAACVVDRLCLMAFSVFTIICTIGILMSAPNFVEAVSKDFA
human Constitutive Androstane Receptor (CAR), NR1I3 (gene 9970), sequence (Q14994 whole entry, looked up): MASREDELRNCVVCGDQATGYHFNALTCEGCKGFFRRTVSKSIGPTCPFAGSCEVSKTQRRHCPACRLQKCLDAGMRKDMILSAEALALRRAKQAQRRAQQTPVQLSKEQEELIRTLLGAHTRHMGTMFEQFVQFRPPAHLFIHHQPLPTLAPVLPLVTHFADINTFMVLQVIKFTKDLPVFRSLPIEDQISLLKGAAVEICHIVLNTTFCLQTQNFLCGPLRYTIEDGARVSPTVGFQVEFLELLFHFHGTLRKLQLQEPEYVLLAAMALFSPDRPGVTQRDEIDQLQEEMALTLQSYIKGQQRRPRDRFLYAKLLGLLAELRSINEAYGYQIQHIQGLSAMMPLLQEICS
human Neonicotinoid receptor (NNR), CHRNA2 (gene 1135), sequence (Q15822 whole entry, looked up): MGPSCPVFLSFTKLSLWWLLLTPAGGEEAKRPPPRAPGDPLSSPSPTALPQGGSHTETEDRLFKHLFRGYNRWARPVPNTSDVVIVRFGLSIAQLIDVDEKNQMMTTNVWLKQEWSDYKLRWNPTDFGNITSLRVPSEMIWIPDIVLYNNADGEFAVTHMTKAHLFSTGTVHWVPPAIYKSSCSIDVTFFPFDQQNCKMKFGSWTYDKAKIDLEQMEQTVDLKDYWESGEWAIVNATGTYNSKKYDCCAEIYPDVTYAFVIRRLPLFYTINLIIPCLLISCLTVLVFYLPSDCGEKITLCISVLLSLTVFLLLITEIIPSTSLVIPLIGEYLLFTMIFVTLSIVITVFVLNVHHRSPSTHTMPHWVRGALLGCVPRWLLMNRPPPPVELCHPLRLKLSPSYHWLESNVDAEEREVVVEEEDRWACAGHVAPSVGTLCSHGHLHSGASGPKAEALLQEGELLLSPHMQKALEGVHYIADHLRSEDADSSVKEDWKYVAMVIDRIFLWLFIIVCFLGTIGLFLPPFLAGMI
rat Adrenergic Receptor, Alpha 2 (Adra2), Non-selective Binding, Adra2a (gene 25083), sequence (P22909 whole entry, looked up): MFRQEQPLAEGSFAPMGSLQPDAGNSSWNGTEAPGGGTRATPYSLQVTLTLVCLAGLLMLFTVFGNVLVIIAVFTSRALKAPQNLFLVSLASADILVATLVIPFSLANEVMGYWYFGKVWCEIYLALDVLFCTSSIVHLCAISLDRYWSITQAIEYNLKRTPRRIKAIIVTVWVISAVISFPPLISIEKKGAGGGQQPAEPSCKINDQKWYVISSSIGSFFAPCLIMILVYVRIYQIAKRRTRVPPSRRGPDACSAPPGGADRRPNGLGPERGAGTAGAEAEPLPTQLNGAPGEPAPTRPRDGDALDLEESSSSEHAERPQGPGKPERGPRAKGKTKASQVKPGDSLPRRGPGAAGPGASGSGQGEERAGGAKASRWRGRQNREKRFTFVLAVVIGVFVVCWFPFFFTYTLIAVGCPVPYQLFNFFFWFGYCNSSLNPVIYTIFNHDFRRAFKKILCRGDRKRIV
rat Thyrotropin Releasing Hormone Receptor (TRH), Trhr (gene 25570), sequence (Q01717 whole entry, looked up): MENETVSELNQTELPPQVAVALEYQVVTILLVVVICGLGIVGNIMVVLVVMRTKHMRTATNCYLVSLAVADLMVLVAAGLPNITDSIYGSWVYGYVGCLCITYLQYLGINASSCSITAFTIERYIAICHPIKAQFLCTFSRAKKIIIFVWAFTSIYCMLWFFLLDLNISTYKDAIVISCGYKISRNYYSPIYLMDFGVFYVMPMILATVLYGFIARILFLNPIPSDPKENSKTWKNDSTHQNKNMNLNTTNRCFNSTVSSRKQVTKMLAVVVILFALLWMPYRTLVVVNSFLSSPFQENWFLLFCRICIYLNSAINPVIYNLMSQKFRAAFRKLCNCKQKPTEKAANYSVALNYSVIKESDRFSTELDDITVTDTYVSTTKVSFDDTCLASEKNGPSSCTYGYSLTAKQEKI

Consider `O=c1[nH]c(=O)n(Cl)c(=O)n1Cl`, for which, in experiment [1], the compound was called inactive.
As for `O=C(N[C@H]1CN2CCC1CC2)c1ccc2c(c1)OCCO2`, the concentration at half-maximal activity (AC50) in experiment [2] is 12.1 µM (active). Besides, the outcome in experiment [3] was inactive.
`C[N+](C)(C)Cc1ccccc1`: in experiment [4], the AC50 is 31.5 µM (active). In addition, in experiment [5], the AC50 is 25 µM (active) and the call was inactive.
For `CC(C)O.CC(C)O.OCCN(CCO)CCO.OCCN(CCO)CCO.[Ti]`, in experiment [6], the AC50 is 25 µM (active).
